Whole data set: some 110,000 compounds, median “z-score” near -0.1, cut for the highest 2% near 2. Only a selection was taken, and the highest values are over-represented in it overall. Calls of active or inactive are those of the source.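 How the source made its calls: active means z-score in the third read window above 3 or below -3; inactive means the rest.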

Sequence of Metabotropic glutamate receptor 8 (Rattus norvegicus) (P70579 whole entry, looked up): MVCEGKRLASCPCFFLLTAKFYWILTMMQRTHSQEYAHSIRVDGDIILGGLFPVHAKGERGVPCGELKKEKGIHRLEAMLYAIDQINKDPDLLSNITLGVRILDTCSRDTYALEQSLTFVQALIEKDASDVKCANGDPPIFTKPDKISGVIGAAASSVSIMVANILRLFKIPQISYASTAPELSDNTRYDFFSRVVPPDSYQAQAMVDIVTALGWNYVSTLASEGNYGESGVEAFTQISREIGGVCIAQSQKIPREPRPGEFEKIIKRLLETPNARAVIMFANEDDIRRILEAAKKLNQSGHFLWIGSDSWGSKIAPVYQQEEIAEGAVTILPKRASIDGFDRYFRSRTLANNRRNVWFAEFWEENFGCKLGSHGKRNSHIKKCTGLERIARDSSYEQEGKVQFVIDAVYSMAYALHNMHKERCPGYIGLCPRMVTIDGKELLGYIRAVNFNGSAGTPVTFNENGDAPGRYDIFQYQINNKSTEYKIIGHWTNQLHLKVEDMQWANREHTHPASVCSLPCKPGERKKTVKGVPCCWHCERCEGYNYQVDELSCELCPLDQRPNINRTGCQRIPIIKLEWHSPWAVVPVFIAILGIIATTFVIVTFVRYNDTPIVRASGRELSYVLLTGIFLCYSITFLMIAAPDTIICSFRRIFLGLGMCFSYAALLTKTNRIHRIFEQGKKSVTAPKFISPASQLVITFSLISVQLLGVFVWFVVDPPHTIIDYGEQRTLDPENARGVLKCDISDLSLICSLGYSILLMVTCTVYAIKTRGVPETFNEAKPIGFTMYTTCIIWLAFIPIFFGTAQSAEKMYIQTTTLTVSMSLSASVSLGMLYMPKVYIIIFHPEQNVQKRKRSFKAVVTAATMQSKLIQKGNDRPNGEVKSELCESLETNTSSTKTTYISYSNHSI

This experiment addresses Metabotropic glutamate receptor 8 (Rattus norvegicus) (UniProt P70579). Put plainly: rat mGluR8 modulators via GIRK flux, primary screen, cell-based, thallium flux, HTS (AID 488969). As to conditions: HEK293 rat mGluR8, GIRK (G protein-gated inwardly rectifying potassium channel) thallium flux, FluoZin2; at 10 µM; stronger effect = higher value; submaximal glutamate (EC20) added with thallium.
`CCCCC(c1nnnn1C1CCCC1)N1CCN(C2CCCCC2)CC1` (stereo not given) returned a z-score of -0.391. On to `COc1ccc(N2CCN(CC(=O)Nc3ccc(-n4cnnn4)cc3)CC2)cc1`, for which the z-score was 1.05. Compound `CCOC(=O)c1c(C)n(-c2ccc(C)cc2)c2c(CC(C)=O)c(Br)c(OC)c(O)c12` yielded a z-score of -0.0818.

Regarding `CCOc1ccc(NC(=O)NC23CC4CC(CC(C4)C2)C3)cc1`, the z-score was 4.76 (active). `O=C(CN1C(=O)NC2(CCCC2)C1=O)Nc1ccc(F)cc1` came in with a z-score of 0.19.

`O=C(NC(=S)NCC1CCCO1)c1ccc(Cl)cc1Cl` (stereo not given) came in with a z-score of -0.218. On to `COc1ccc(CCC(=O)NCc2cn3ccsc3n2)cc1`, for which the z-score is 0.0209. Next, `CCOc1ccccc1N1CCN(C(=O)C(F)(F)F)CC1`: -0.337; `O=c1c(-c2nnc(SCc3ccc(Cl)cc3)o2)cccn1Cc1ccccc1`: 0.618; `Nc1nonc1C(=O)NCCNCc1cc(Br)ccc1OCc1ccccc1F`: 4.61 (active). In the case of `Cc1ccccc1N=Nc1ccc(O)c2ncccc12`, the z-score was 4.67 (active).

Regarding `COc1ccc(NC(=O)c2cccnc2Sc2ccccc2)c(OC)c1`, the z-score was -0.415. As for `CCOC(=O)c1[nH]c(C)c(/C(O)=C2\C(=O)C(=O)N(CCCN(C)C)C2c2cccnc2)c1C` (stereo not given), the z-score is -0.333. `CC(C)(C)CC(C)(C)NC1=CC(=O)OC12CCCCC2` came in with a z-score of -0.189.

Turning to `O=C(CN1C(=O)c2ccccc2C1=O)N1CCN(c2nnc(-c3ccccc3)c3ccccc23)CC1`, the z-score turned out to be 0.179. Under `CC1C/C(=N/N=C2/NC(=O)CS2)CC(C)(C)C1` (stereo not given) stands -0.18; under `CCCCOc1ccc(S(=O)(=O)NCc2csc(C)n2)cc1`, -1.17. Consider `COc1ccc(-c2noc(CSc3nnc(Cc4ccccc4)n3-c3ccc(Cl)cc3)n2)cc1`, for which the z-score is 0.663. In turn, `FC(F)Oc1ccc(NC(=S)NCc2ccccc2)cc1` gave a z-score of 1.51. `C=CCn1c(N)c(C(=O)Nc2ccc(C)c(C)c2)c2nc3ccccc3nc21` yielded a z-score of 0.661.

On to `Cc1ccc(-c2n[nH]c(=S)n2Cc2ccccc2)cc1`, for which the z-score is -0.277. The compound `COc1ccccc1C(=O)NNC(=S)NC(=O)c1ccco1` came in with a z-score of 1.4. The compound `Cc1nc2ccc(NC3=NCCCCC3)cc2s1` came in with a z-score of 0.806. As for `CCN1C(=O)/C(=C/c2ccc(N3CCCC3)cc2)NC1=S`, the z-score was 1.3. Regarding `CN(C(=S)NC(=O)c1ccccc1Br)C1CCCCC1`, the z-score was 3.51 (active). `Cc1ccc(C)c(OCC(O)CN2CCC(CN3C(=O)c4cccc5cccc(c45)C3=O)CC2)c1` (stereo not given): the z-score was -0.000796.

In turn, `CC/C(=N\NC(=O)c1ccccc1Cl)c1ccc(Br)s1` came in with a z-score of 0.216.

Turning to `COc1cc(CNc2nc(C)c([N+](=O)[O-])c(C)c2C#N)cc(OC)c1`, the z-score is -0.18.

In turn, `CCOC(=O)c1ccccc1N1C(=O)CSC1=S` returned a z-score of -0.0781.

In the case of `COc1ccc(Cl)c(N2CCN(CCCNC(=O)Nc3ccc(C)cc3)CC2)c1`, the z-score was found to be 2.3. For `COc1cc(NC(=O)CSCc2cnn(-c3ccccc3)c2-n2cccc2)cc(OC)c1`, the z-score was 7.86 (active). As for `CC(=O)N1CCN(c2ccc(NCc3ccc(C(C)C)cc3)cc2)CC1`, the z-score is 2.03. Compound `CCOc1ccc(-c2nc(-c3ccncc3)no2)cc1OCC` registered a z-score of 2.12. As for `CC1CCCCN1CC(=O)Nc1ccc(Oc2ccccc2)cc1` (stereo not given), the z-score was 3.58 (active). `CCNc1nc(NC(C)CC)nc(Oc2ccc(=O)[nH]n2)n1` (stereo not given) yielded a z-score of -0.162. Compound `CC(Cc1ccccc1)NC(=O)c1ccc([N+](=O)[O-])cc1` (stereo not given) showed a z-score of -0.0984. Compound `Brc1ccc(N=C/C=C/C=C/Nc2ccc(Br)cc2)cc1` returned a z-score of 0.151. Turning to `O=C(CCc1nc(-c2ccccc2F)no1)NC1CCN(Cc2ccccc2)CC1`, the z-score was 0.608. Next, `O=C(CN(Cc1ccc2c(c1)OCO2)C(=O)c1cnsn1)NC1CCCC1`: -0.186; `Cn1cc([N+](=O)[O-])c(C(=O)N/N=C/c2ccccc2)n1`: -0.138. The compound `Cc1c(NC(=O)COC(=O)C(c2ccc(Cl)cc2)C(C)C)c(=O)n(-c2ccccc2)n1C` (stereo not given) yielded a z-score of -0.457. As to `CCOn1c(=O)c(-c2ccc(Cl)cc2)[n+]([O-])c2ccccc21`, the z-score is 0.119. In the case of `Cc1ccc(Oc2cc([N+](=O)[O-])cc3c2C(=O)Nc2ccccc2O3)cc1`, the z-score is -0.0885. Under `Nc1nnc(Cc2ccccc2)s1` stands -0.122; under `CCN1CCN(C(=O)C2c3cc(OC)c(OC)cc3C(=O)N(C)C2c2ccc(SC)cc2)CC1` (stereo not given), 0.574.

Turning to `CCCc1nc(NCC2CCCO2)c2nnn(Cc3ccccc3)c2n1` (stereo not given), the z-score came to -0.932. As for `Cc1cccc(NC(=S)N2CCC(C(=O)c3ccc(F)cc3)CC2)c1C`, the z-score is 5.76 (active). Compound `COc1ccc(Br)cc1CN1CCCCCCC1` yielded a z-score of 0.169. In turn, `O=C(NCCc1ccncc1)C12CC3CC(CC(C3)C1)C2` had a z-score of 0.467. `CCC1CCCCN1C(=O)CSc1nnc(-c2ccc(Cl)cc2)o1` (stereo not given) had a z-score of -0.41. For the compound `CC(=O)Nc1ccc(Sc2ncccc2C(=O)Nc2cc(Cl)cc(Cl)c2)cn1`, the z-score is 0.0331. Next, `CCn1c(=NC(=O)c2ccc(N3C(=O)CCC3=O)cc2)sc2c(OC)ccc(OC)c21`: -0.536; `COC(=O)c1c(NS(=O)(=O)c2ccc(C)cc2)sc2c1CCC(C)C2` (stereo not given): 7.28 (active); `Cn1c(=O)[nH]c2cc(Cl)cnc21`: 0.0453. `Clc1ccc2c(c1)C(C1=NCCN1)c1ccccc1CS2` (stereo not given) had a z-score of 0.865. `O=C(Nc1cccc(Cl)c1)Nc1nnc(-c2ccncc2)s1` returned a z-score of -0.194.

As for `CC1CSc2ccccc2NC1=S` (stereo not given), the z-score was 3.72 (active). With `CN1CCN(S(=O)(=O)c2ccc(NC(=S)NC(=O)c3ccccc3)cc2)CC1`, the z-score came to 0.103. Next, `CC1=CC(C)(C)Nc2ccc(OC(=O)C(Cc3ccccc3)N3C(=O)c4ccccc4C3=O)cc21` (stereo not given): 1.05; `CCCCn1c(SCC(=O)Nc2ccc(OC)cc2)nc2ccc(N3CCOCC3)cc2c1=O`: 4.35 (active). Compound `O=C(Nc1ccc2c(c1)OCO2)c1noc2c1CCCCC2` registered a z-score of 0.597. For the compound `CCN(CC)S(=O)(=O)c1cccc(-c2nnc(C(=O)c3ccc(C(F)(F)F)cc3)o2)c1`, the z-score was -0.091.

In the case of `COc1cccc(-c2ccc(=O)n(CC(=O)Nc3cc4c(cc3NC(C)=O)OCCO4)n2)c1`, the z-score is 2.05. Under `CCn1c(SCc2ccc([N+](=O)[O-])cc2)nnc1C(C)NC(=O)c1ccc(C)cc1` (stereo not given) stands -0.256. `CC(C)Cc1nc(N2CCOCC2)c(C#N)c2c1COC(C)(C)C2`: the z-score was 2.42. As for `N#Cc1cc(C(=O)c2ccccc2OCC(=O)Nc2ccccc2Cl)cn(C2CCCCC2)c1=O`, the z-score was -0.433. Regarding `COc1ccc(NC(=O)Cn2c(=O)n(CC(=O)NCc3ccco3)c(=O)c3ccccc32)cc1`, the z-score is 0.213. In turn, `Cc1c(CCOC(=O)C2C3CC4CC(C3)CC2C4)sc[n+]1CC(=O)c1ccc(Br)cc1` (stereo not given) had a z-score of 2.48. For `COc1ccc(-n2nc3ccccc3n2)cc1`, the z-score was 0.249.

`CC(C)CCNC(=S)Nc1ccc(F)cc1` came in with a z-score of 0.97. Turning to `Cc1cccc(C(C)C)c1NC(=O)c1ccc(CN(c2ccccc2)S(=O)(=O)c2ccccc2)cc1`, the z-score was -0.0858. Compound `CC(C)n1c(=O)[nH]c2ccccc21` displayed a z-score of 1.11. Take `Fc1cc(F)c2nc(Nc3nc4cc5c(cc4s3)OCO5)sc2c1`: the z-score was 1.9.

`Cc1nc(Nc2ccc(F)cc2)[nH]c(=O)c1CCC(C)C` displayed a z-score of -0.00139. On to `N#CC1(Cc2ccc(Cl)cc2)c2ccccc2C=CN1C(=O)c1ccccc1` (stereo not given), for which the z-score was -0.14.

The values are drawn from PubChem BioAssay AID488969 (Vanderbilt High Throughput Screening Facility, 2010).
